Consider 15 molecules from PubChem BioAssay AID624295 (Southern Research Specialized Biocontainment Screening …, 2012).

Molecules are shown by their SMILES. Activity calls are given as the source filed them. No rule for the calls is given here.

A short description of this experiment: Vero 76 cell cytotoxicity, cytotoxicity control for VEEV inhibitor project, set 6 (AID 624295). To be noted: Vero 76 cells viability, cytotoxicity counter-screen; series mostly up to 25 µM.
`CCN1CCN(Cc2nc3cccc([N+](=O)[O-])c3c(=O)n2-c2ccccc2)CC1`: the molecule was called inactive.

Consider `CN1CCN(Cc2nc3ccc([N+](=O)[O-])cc3c(=O)n2-c2ccccc2F)CC1`, for which the result was inactive.

Turning to `O=c1c2cc([N+](=O)[O-])ccc2nc(CN2CCNCC2)n1-c1ccccc1F`, the call was inactive.

For the molecule `O=c1c2cc([N+](=O)[O-])ccc2nc(CN2CCCCC2)n1-c1ccccc1F`, the molecule was called inactive.

Take `CCN1CCN(Cc2nc3ccc([N+](=O)[O-])cc3c(=O)n2-c2cccc(F)c2)CC1`: the outcome was inactive.

For `CCN1CCN(Cc2nc3cc([N+](=O)[O-])ccc3c(=O)n2-c2ccccc2)CC1`, the outcome was inactive.

With `CCN1CCN(Cc2nc3ccc([N+](=O)[O-])cc3c(=O)n2-c2ccccc2)CC1`, the molecule was called inactive.

Turning to `CCN1CCN(Cc2nc3ccc([N+](=O)[O-])cc3c(=O)[nH]2)CC1`, the molecule was called inactive.

Turning to `CCN1CCN(Cc2nc3ccc(C(=O)N(C)C)cc3c(=O)n2-c2ccccc2)CC1`, the result was inactive.

In the case of `NS(=O)(=O)c1ccc(-n2c(-c3ccccc3)nc3ccc(Br)cc3c2=O)cc1`, the result was inactive.

As for `CCN1CCN(Cc2nc3ccc(I)cc3c(=O)n2-c2ccccc2)CC1`, the outcome was inactive.

`O=c1c2cc([N+](=O)[O-])ccc2nc(CN2CCNCC2)n1-c1ccccc1`: the molecule was classed as inactive.

For the molecule `CCN1CCN(Cc2nc3ccc([N+](=O)[O-])cc3c(=O)n2C(C)C)CC1`, the molecule was classed as inactive.

Regarding `CCN1CCN(Cc2nc3ccc([N+](=O)[O-])cc3c(=O)n2-c2ccc(F)cc2)CC1`, the outcome was inactive.

Consider `CCN1CCN(Cc2nc3ccc(C(N)=O)cc3c(=O)n2-c2ccccc2)CC1`, for which the outcome was inactive.
